Source: the supplement of paper PMC10849652
About 7,900 targets were measured; listed, in parts, are those with a hit and a random draw of the rest. About 0.6% of all pairs of compound and target were hits. Unmarked numbers belong to inactive results.

Tests used:
Assay in all cases: log2 fold change, soluble protein after heating vs DMSO (PISA); higher = thermal stabilisation; K562 cells, 10 uM, 30 min; active = over 0.2 and 3.5 SD of the protein, either way, in both replicates (recomputed)
[1] = compound: CC[C@@H]1C(=O)N(C)c2cnc(Nc3ccc(C(=O)NC4CCN(C)CC4)cc3OC)nc2N1C1CCCC1
Method in brief: (§1)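 Soluble protein was quantified by TMTpro 16plex LC-MS/MS after channel sums were equalised. It was obtained as the supernatant after 21,000xg for 90 min from pooled aliquots of K562 cells (2×10^6 cells/mL, 10 μM compound, 30 min) heated for 3 min across 48°C-58°C and extracted in PBS with 0.5% NP-40 at 4°C. Thermal stability values are relative to control samples and come from duplicates. They are given as log2 fold changes.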

volasertib = compound: CC[C@@H]1C(=O)N(C)c2cnc(Nc3ccc(C(=O)N[C@H]4CC[C@H](N5CCN(CC6CC6)CC5)CC4)cc3OC)nc2N1C(C)C [volasertib]
Method in brief: as §1

[2] = compound: CC[C@H](C)N1C=C(C2=C(C=C(C=C21)C3=CN=C(C=C3)N4CCNCC4)C(=O)NCC5=C(C=C(NC5=O)C)C)C
Method in brief: as §1

epoxomicin = compound: CC[C@H](C)[C@@H](C(=O)N[C@@H]([C@@H](C)O)C(=O)N[C@@H](CC(C)C)C(=O)[C@]1(CO1)C)NC(=O)[C@H]([C@@H](C)CC)N(C)C(=O)C [epoxomicin]
Method in brief: as §1

[3] = compound: CCn1c(C(=O)N(C2CC2)C2CC2)cc2c3c(ncn3C)c(Nc3cc(C)n(C)n3)nc21
Method in brief: as §1

[4] = compound: CCn1cc(-c2ccnc3[nH]c(-c4cccc(CN(C)C)c4)cc23)c(-c2ccc(NC(=O)N(C)C)cc2)n1
Method in brief: as §1

[5] = compound: CN(C)CC(=O)Nc1ccc2[nH]c(=O)c3ccccc3c2c1
Method in brief: as §1

rosiglitazone = compound: CN(CCOC1=CC=C(C=C1)C[C@H]2C(=O)NC(=O)S2)C3=CC=CC=N3 (racemic) [rosiglitazone]
Method in brief: as §1

[6] = compound: CN1C2=C(C3=C1C(=O)N(N=C3)CC4=CC(=CC=C4)N)SC(=C2)S(=O)C
Method in brief: as §1

[7] = compound: CN1CCC(CNc2ccc3ncc(-c4cccc(OC(F)(F)F)c4)n3n2)CC1
Method in brief: as §1

saracatinib = compound: CN1CCN(CCOc2cc(OC3CCOCC3)c3c(Nc4c(Cl)ccc5c4OCO5)ncnc3c2)CC1 [saracatinib]
Method in brief: as §1

sotrastaurin = compound: CN1CCN(c2nc(C3=C(c4c[nH]c5ccccc45)C(=O)NC3=O)c3ccccc3n2)CC1 [sotrastaurin]
Method in brief: as §1

alvocidib = compound: CN1CC[C@H](c2c(O)cc(O)c3c(=O)cc(-c4ccccc4Cl)oc23)[C@H](O)C1 [alvocidib]
Method in brief: as §1

Tubastatin A = compound: CN1CCc2c(c3ccccc3n2Cc2ccc(C(=O)NO)cc2)C1 [Tubastatin A]
Method in brief: as §1

[8] = compound: CNC(=O)C1=CC=CC=C1NC2=NC(=NC=C2Cl)NC3=C(C=C(C=C3)N4CCOCC4)OC
Method in brief: as §1

defactinib = compound: CNC(=O)c1ccc(Nc2ncc(C(F)(F)F)c(NCc3nccnc3N(C)S(C)(=O)=O)n2)cc1 [defactinib]
Method in brief: as §1

rucaparib = compound: CNCc1ccc(-c2[nH]c3cc(F)cc4c3c2CCNC4=O)cc1 [rucaparib]
Method in brief: as §1

[9] = compound: CNc1nc(-c2ccc3c(N)n[nH]c3c2)cc(N2C[C@@H](C(=O)NC3CCCCC3)CC[C@H]2C)n1
Method in brief: as §1

encorafenib = compound: COC(=O)N[C@@H](C)CNc1nccc(-c2cn(C(C)C)nc2-c2cc(Cl)cc(NS(C)(=O)=O)c2F)n1 [encorafenib]
Method in brief: as §1

[10] = compound: COC(=O)[C@H](CCSC)NC(=O)C1=C(C=C(C=C1)NC[C@H](CS)N)C2=CC=CC=C2
Method in brief: as §1

UniProt P46020, sequence (P46020 whole entry, looked up): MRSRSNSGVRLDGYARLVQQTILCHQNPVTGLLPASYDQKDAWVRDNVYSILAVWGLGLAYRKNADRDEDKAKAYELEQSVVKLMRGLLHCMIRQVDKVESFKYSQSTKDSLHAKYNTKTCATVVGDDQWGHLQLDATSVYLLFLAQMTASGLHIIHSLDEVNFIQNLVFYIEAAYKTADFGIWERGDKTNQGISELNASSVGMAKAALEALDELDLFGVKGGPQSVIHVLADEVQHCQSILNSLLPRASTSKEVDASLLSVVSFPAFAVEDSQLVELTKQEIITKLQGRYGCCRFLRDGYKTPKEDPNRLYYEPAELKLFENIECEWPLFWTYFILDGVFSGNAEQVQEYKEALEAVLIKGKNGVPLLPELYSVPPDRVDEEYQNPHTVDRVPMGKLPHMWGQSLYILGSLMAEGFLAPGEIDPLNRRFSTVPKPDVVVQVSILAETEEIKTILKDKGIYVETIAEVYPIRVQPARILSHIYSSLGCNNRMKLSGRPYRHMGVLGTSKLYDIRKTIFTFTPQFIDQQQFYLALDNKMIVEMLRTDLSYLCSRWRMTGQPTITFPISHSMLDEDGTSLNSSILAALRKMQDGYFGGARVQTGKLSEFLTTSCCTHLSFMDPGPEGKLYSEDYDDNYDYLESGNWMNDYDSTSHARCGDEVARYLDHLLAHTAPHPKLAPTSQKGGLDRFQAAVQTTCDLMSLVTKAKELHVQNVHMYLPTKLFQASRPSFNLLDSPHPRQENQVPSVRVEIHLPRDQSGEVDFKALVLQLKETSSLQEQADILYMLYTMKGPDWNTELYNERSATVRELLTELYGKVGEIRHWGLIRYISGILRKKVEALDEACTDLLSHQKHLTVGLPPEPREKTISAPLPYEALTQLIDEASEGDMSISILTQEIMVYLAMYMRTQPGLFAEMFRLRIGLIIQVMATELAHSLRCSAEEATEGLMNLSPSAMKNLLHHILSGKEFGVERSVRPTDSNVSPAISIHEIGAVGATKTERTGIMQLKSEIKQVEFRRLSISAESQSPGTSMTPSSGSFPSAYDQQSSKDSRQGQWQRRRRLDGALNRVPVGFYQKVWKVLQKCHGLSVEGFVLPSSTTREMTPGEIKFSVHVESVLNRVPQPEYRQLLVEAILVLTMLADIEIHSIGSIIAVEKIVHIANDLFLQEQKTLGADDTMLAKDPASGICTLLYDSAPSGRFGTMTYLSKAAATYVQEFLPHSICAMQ
UniProt P49642, sequence (P49642 whole entry, looked up): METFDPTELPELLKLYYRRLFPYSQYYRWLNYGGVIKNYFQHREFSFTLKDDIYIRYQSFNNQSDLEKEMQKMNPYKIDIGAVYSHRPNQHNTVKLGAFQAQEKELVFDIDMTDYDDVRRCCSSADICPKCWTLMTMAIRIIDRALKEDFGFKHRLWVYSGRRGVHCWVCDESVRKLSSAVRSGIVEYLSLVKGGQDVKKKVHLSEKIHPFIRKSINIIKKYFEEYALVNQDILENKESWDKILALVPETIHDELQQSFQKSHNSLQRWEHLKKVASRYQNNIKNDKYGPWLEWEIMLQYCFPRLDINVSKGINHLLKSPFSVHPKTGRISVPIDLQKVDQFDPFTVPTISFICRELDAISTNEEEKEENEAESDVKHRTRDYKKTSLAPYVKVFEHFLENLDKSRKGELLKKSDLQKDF
UniProt P09874, sequence (P09874 whole entry, looked up): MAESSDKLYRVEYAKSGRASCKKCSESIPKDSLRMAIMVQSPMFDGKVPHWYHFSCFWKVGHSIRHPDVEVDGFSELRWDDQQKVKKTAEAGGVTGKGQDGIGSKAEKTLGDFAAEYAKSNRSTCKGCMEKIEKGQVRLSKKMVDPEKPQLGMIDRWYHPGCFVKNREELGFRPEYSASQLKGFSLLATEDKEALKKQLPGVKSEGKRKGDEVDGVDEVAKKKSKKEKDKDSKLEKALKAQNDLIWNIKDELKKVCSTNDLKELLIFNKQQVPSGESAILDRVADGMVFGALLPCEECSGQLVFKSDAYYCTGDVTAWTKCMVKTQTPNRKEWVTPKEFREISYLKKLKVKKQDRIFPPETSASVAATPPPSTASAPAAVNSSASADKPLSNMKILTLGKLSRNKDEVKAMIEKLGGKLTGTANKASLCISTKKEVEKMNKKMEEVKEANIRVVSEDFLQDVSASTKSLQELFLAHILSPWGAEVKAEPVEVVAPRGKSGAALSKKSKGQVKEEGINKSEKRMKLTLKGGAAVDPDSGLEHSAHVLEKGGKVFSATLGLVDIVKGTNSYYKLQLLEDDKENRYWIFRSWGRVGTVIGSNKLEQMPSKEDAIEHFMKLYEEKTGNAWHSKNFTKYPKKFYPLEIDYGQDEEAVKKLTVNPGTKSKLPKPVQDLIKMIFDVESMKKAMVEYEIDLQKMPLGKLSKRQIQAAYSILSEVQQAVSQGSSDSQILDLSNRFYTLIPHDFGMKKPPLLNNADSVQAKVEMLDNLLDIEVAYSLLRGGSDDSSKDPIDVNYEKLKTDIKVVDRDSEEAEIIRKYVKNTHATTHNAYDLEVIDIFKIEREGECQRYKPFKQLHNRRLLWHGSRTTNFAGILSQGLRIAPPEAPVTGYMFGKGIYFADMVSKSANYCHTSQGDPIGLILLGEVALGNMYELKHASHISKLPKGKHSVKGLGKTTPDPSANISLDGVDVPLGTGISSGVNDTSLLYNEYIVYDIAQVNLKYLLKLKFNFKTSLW
UniProt Q86TB9, sequence (Q86TB9 whole entry, looked up): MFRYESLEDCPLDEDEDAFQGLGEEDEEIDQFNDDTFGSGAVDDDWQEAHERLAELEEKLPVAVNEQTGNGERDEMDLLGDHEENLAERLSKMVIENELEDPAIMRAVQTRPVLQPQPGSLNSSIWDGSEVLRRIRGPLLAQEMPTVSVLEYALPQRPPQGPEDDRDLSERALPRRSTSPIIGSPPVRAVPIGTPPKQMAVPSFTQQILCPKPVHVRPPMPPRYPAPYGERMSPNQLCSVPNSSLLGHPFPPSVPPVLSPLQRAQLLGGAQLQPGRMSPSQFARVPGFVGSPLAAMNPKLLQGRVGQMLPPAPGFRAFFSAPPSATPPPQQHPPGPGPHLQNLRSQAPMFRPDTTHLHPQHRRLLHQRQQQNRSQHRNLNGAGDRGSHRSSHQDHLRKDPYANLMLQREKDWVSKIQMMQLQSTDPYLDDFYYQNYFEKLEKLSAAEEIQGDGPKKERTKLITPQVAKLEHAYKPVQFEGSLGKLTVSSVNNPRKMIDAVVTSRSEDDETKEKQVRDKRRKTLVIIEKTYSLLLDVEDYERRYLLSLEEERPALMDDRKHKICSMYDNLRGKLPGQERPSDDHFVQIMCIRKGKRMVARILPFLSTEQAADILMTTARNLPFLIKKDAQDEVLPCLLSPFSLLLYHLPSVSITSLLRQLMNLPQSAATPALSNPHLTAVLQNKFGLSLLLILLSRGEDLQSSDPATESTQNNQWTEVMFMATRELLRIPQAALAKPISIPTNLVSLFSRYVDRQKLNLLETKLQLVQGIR
UniProt Q9UNM6, sequence (Q9UNM6 whole entry, looked up): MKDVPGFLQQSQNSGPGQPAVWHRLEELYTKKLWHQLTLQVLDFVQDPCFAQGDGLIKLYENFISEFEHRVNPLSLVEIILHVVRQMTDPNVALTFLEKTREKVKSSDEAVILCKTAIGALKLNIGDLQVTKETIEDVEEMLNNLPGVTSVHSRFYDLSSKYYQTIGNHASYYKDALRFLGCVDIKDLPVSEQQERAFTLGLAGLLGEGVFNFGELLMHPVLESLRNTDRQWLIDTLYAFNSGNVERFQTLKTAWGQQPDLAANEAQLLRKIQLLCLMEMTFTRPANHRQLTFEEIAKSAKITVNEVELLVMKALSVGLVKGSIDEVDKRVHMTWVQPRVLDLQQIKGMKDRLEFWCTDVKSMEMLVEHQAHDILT
UniProt P28065, sequence (P28065 whole entry, looked up): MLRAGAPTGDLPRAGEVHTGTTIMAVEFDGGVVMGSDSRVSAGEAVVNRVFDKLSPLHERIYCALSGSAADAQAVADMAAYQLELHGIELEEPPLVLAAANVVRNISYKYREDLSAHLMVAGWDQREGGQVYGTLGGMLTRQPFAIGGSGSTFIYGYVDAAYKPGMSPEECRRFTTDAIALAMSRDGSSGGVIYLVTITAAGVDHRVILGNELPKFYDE
UniProt Q14442, sequence (Q14442 whole entry, looked up): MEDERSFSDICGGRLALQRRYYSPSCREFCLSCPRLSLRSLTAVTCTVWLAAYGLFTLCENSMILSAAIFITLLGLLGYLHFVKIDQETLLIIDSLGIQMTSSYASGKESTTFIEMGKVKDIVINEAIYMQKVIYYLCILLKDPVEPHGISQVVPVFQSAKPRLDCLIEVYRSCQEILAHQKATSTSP
UniProt Q12974, sequence (Q12974 whole entry, looked up): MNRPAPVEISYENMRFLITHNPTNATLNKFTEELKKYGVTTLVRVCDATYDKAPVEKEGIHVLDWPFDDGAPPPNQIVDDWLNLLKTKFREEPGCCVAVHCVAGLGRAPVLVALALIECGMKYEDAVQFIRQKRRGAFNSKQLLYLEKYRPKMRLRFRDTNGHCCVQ
UniProt Q6P4A8, sequence (Q6P4A8 whole entry, looked up): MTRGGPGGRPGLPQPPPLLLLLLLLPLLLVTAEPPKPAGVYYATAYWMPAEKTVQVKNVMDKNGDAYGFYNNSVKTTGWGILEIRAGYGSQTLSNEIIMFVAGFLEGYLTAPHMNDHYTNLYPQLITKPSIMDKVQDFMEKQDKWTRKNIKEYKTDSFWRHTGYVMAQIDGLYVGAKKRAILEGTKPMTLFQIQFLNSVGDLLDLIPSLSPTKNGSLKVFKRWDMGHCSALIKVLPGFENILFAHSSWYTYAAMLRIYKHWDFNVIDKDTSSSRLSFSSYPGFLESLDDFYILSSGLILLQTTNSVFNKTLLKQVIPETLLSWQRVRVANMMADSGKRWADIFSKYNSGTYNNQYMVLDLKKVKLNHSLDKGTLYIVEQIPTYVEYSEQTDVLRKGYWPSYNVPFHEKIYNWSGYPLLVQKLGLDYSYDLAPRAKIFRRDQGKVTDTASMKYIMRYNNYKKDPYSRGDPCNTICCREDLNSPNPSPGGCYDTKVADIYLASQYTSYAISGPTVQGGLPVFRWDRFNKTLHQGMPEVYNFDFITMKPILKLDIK

Target | log2 fold change [1] | log2 fold change (volasertib) | log2 fold change [2] | log2 fold change (epoxomicin) | log2 fold change [3] | log2 fold change [4] | log2 fold change [5] | log2 fold change (rosiglitazone) | log2 fold change [6] | log2 fold change [7] | log2 fold change (saracatinib) | log2 fold change (sotrastaurin) | log2 fold change (alvocidib) | log2 fold change (Tubastatin A) | log2 fold change [8] | log2 fold change (defactinib) | log2 fold change (rucaparib) | log2 fold change [9] | log2 fold change (encorafenib) | log2 fold change [10]
PSMD13 (UniProt Q9UNM6) | 0.075 | 0.217 | 0.008 | -0.288 (active) | 0.012 | 0.043 | -0.01 | 0.009 | 0.02 | 0.038 | -0.073 | 0 | 0.061 | 0.038 | 0.027 | 0.068 | 0.024 | 0.043 | 0.063 | 0.003
PHC3 isoform 7 (UniProt Q8NDX5) | 0.076 | -0.163 | 0.178 | 0.254 | -0.113 | – | – | 0.066 | – | – | – | -0.071 | -0.057 | – | -0.007 | – | -0.276 | – | 0.154 | –
PLBD1 (UniProt Q6P4A8) | -0.063 | -0.076 | -0.022 | -0.016 | -0.005 | -0.028 | 0.088 | -0.049 | -0.01 | -0.352 (active) | 0.024 | 0.071 | -0.017 | -0.013 | 0.054 | 0.023 | 0.034 | 0.001 | 0.001 | 0
PATL1 (UniProt Q86TB9) | 0.109 | 0.013 | – | -0.041 | -0.022 | 0.051 | 0.007 | 0.078 | 0.104 | -0.445 (active) | -0.075 | -0.16 | -0.127 | -0.001 | -0.135 | -0.078 | 0.131 | 0.025 | 0.155 | -0.066
POLB (UniProt P06746) | -0.127 | -0.073 | 0.077 | 0.043 | -0.078 | 0.111 | – | – | 0.016 | -0.156 | -0.21 | -0.16 | 0.195 | 0.138 | 0.062 | – | 0.095 | 0.05 | 0.031 | –
PRKAR1B (UniProt P31321) | 0.024 | -0.054 | -0.067 | -0.063 | 0.119 | 0.12 | -0.001 | 0.042 | 0.127 | 0.43 (active) | -0.137 | -0.02 | 0.128 | 0.035 | 0.247 | 0.117 | 0.029 | 0.047 | 0.056 | -0.067
PCNX1 (UniProt Q96RV3) | 0.331 | 0.132 | -0.004 | -0.017 | – | – | -0.064 | 0.028 | – | – | – | – | – | -0.041 | – | 0.027 | -0.123 | – | 0.085 | -0.039
PRIM1 (UniProt P49642) | -0.097 | -0.249 | 0.093 | 0.088 | -0.072 | -0.018 | 0.117 | 0.048 | 0.052 | -0.12 | -0.109 | -0.111 | -0.007 | 0.042 | 0.116 | -0.107 | 0.084 | 0.051 | 0.153 | -0.082
PRMT7 (UniProt Q9NVM4) | -0.074 | -0.461 (active) | 0.04 | -0.036 | -0.042 | -0.077 | 0.032 | 0.082 | 0.022 | -0.176 | -0.02 | -0.124 | -0.219 | 0.088 | 0.004 | -0.086 | 0.008 | 0.031 | 0.112 | -0.04
PRKCQ (UniProt Q04759) | -0.11 | -0.17 | 0.031 | 0.001 | -0.028 | -0.047 | 0.021 | 0.049 | -0.014 | -0.496 (active) | -0.034 | -0.903 (active) | -0.185 | 0.017 | -0.047 | -0.03 | 0.003 | 0.002 | 0.043 | -0.025
PMPCB (UniProt O75439) | 0.008 | 0.138 | 0.038 | 0.022 | -0.017 | -0.125 | 0.032 | 0.002 | -0.084 | 0.098 | 0.001 | 0.051 | -0.073 | -0.068 | 0.005 | -0.042 | -0.033 | -0.003 | -0.022 | -0.029
PHKA1 (UniProt P46020) | 0.042 | -0.367 | 0.076 | -0.039 | -0.019 | 0.143 | – | -0.038 | 0.112 | -0.045 | -0.12 | 0.058 | -0.073 | -0.256 | 0.101 | – | -0.283 | 0.027 | -0.295 | –
PSMB9 (UniProt P28065) | 0.114 | 0.008 | – | 0.049 | -0.046 | 0.033 | -0.043 | -0.057 | – | 0.051 | – | 0.074 | 0.071 | – | 0.062 | -0.008 | 0.296 | – | -0.22 | 0.094
PIGH (UniProt Q14442) | 0.06 | -0.008 | – | -0.128 | 0.022 | -0.038 | 0.013 | 0.058 | 0.115 | 0.051 | -0.099 | – | 0.022 | -0.274 (active) | 0.012 | 0.005 | 0.037 | 0.025 | -0.068 | -0.001
PTP4A2 (UniProt Q12974) | 0.039 | 0.083 | 0.077 | 0.153 | 0.027 | – | -0.026 | -0.124 | -0.003 | – | -0.038 | 0.107 | -0.332 (active) | 0.057 | -0.1 | -0.213 | -0.143 | -0.066 | 0.008 | 0.117
PPP2R5B (UniProt Q15173) | -0.348 | -0.173 | 0.021 | – | 0.025 | 0.015 | 0.128 | 0.11 | -0.05 | -0.529 (active) | -0.161 | – | – | – | -0.064 | 0.051 | -0.015 | -0.043 | 0.07 | -0.135
PARP1 (UniProt P09874) | -0.233 | -0.57 (active) | 0.162 | 0.1 | -0.088 | 0.302 | – | 0.086 | 0.027 | -0.146 | -0.025 | -0.104 | -0.004 | 0.037 | 0.094 | -0.089 | 1.05 (active) | 0.038 | 0.079 | -0.04
PIK3C3 (UniProt Q8NEB9) | 0.16 | 0.153 | 0.023 | -0.071 | 0.044 | -0.117 | -0.03 | -0.022 | 0.025 | 0.015 | -0.007 | -0.039 | 0.044 | 0.027 | -0.003 | -0.012 | 0.25 | 0.002 | 0.05 | -0.018
